# According to PubChem BioAssay (Tox21):
# Inconclusive results are not listed. The source made the active and inactive calls. Calls come from the whole dose curve; as a rule, active = well fitted inhibition curve with a large enough effect in the repeat runs; inconclusive = weak or mixed curves; inactive = no such curve, though single readings can be large or run the other way.
# Target: Cytochrome P450 2C19 (Homo sapiens) (UniProt P33261)
# Experiment: Cytochrome P450 Family 2 Subfamily C Member 19 (CYP2C19) small molecule antagonists: luciferase reporter qHTS assay (AID 1671197); note: nearly all actives have a fitted effect of over 65% in size
# Conditions: P450-Glo CYP2C19 enzyme, luciferin luminescence, 1 h; series mostly up to 115 µM; activity change, negative = inhibition: at the top concentration
# Source text: National Center for Advancing Translational Sciences [NCATS]
# U.S. Environmental Protection Agency [EPA]
# National Institutes of Environmental Health Sciences [NIEHS]
# National Toxicology Program [NTP]
# U.S. Food and Drug Administration [FDA]
# Cytochrome P450 (CYP) enzymes are membrane-bound hemeproteins that play a key role in metabolism of drugs and xenobiotics. Evaluation of the effect of chemicals on CYP isozymes is useful to minimize the adverse drug reactions and toxicities in drug development process. Tox21 chemicals were tested for their effect on CYP enzyme activities by using P450-Glo (TM) screening systems (Promega Corporation, Madison, WI). These systems provide a luminescent method containing proluciferin substrates and are converted to luciferin products by CYP isozymes. The luciferin products formed are detected with a luciferin detection reagent, and the amount of light produced is proportional to CYP activity. P450-Glo (TM) CYP2C19 screening system (Catalog. No. V9880) was used to detect the compounds that interfere in CYP2C19 activity. The positive control compound used for CYP2C19 assay is ketoconazole (Sigma-Aldrich, St. Louis, MO).
# Tox21 Assay Protocol Summary:
# Two ul of enzyme-substrate mix was dispensed into medium binding white/solid 1536-well plates (Greiner Bio-One North America Inc., Monroe, NC) using a BioRaptr Flying Reagent Dispenser (FRD, Beckman Coulter, Brea, CA). Compounds dissolved in DMSO and positive control (ketoconazole) were transferred to the assay plates at 23 nl using a Pintool station (Wako, San Diego, CA). The assay plates were incubated at room temperature for 10 min. Then 2 ul of NADPH regeneration solution was added to each well of the assay plates using an FRD and incubated at 37C for 1 h. The reaction was stopped by adding 4 ul of detection reagent using an FRD and after 20 min incubation at room temperature the luminescence signal was measured using a ViewLux plate reader (Perkin Elmer, Shelton, CT). Data were expressed as relative luminescence units.
# % is set by controls: 0 for no effect and ±100 for the full control effect; potency is the fitted concentration of half-maximal effect.
# Sequence of Cytochrome P450 2C19 (Homo sapiens) (P33261 whole entry, looked up): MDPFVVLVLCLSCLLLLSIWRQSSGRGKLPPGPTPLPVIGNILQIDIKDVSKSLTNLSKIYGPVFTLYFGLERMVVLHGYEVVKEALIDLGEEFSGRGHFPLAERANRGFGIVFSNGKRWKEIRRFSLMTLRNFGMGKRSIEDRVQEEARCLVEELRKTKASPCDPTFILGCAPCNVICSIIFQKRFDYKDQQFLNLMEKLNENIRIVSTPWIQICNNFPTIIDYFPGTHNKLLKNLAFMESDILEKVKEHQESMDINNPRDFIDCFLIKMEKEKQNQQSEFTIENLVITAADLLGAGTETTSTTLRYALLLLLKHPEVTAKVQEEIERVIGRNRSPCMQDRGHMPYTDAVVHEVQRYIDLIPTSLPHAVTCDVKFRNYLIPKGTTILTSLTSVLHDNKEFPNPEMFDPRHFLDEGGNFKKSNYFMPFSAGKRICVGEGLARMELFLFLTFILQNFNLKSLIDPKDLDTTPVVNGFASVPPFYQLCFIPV
Structure (SMILES),Potency,"activity change, negative = inhibition"
O=C(COCCOCCOCC(=O)Nc1c(I)cc(I)c(C(=O)O)c1I)Nc1c(I)cc(I)c(C(=O)O)c1I,34.7 µM (active),
OC[C@@H](O)[C@H](O)[C@@H](O)[C@@H](O)CO,44.8 µM (active),
COc1cccc2sc(N)nc12,56.7 µM (active),
CCCCC/C=C/CC(=O)OC,,-17.9% (inactive)
CC(C)COC(=O)COc1ccc(Cl)cc1Cl,56.3 µM (active),
Cc1c(C(C)C)c(=O)n(-c2ccccc2)n1C,43.6 µM (active),
O=C(/C=C/c1ccccc1)NCCO,15.5 µM (active),
CCC(=O)OCCC(C)CCC=C(C)C (stereo not given),20 µM (active),
O=c1[nH]c(=O)c2ccccc2o1,,-10.6% [at 52.9 µM] (inactive)
COc1ccc(N=Nc2cc(C)c(N=Nc3ccc(S(=O)(=O)O)cc3)cc2OC)cc1,,-15.8% (inactive)
CN(C)CCOCCN(C)CCO,,-3.5% (inactive)
O=P(O)(O)OCC(O)CO (stereo not given),,28.5% [at 52.9 µM] (inactive)
CCCOC(=O)CCCCC(=O)OCCC,20 µM (active),
C=CCOCC(CO)(COCC=C)COCC=C,0.717 µM (active),
CC(C)COC(=O)CC(C(=O)OCC(C)C)S(=O)(=O)O (stereo not given),,-6.86% (inactive)
Cc1ccc(C(=O)C(=O)O)cc1C,,-27.6% [at 52.9 µM] (inactive)
Nc1ccc(C(=O)OCC(O)CO)cc1 (stereo not given),17.4 µM (active),
CC1=NN(c2ccc(S(=O)(=O)O)cc2)C(=O)C1N=Nc1ccccc1 (stereo not given),,22.2% (inactive)
CC1CCC(C(C)(C)S)C(=O)C1 (stereo not given),79.6 µM (active),
CCOC(=O)C(C)(C)C,,-8.94% (inactive)

Structure (SMILES),Potency,"activity change, negative = inhibition"
CCCCCN(CCCOC)C(=O)C(CCC(=O)O)NC(=O)c1ccc(Cl)c(Cl)c1 (stereo not given),,-2% [at 52.9 µM] (inactive)
O=C(O)/C=C/c1ccccc1,,5.53% (inactive)
CC(C)CCC(=O)CCC(C)C,,-0.522% (inactive)
CC(C)CCCCCCOC(=O)C1CCCCC1C(=O)OCCCCCCC(C)C (stereo not given),,5.73% (inactive)
COc1ccc(OC)c(NC(=O)CC(C)=O)c1,15.9 µM (active),
C1=C\CC/C=C\CC/1,,-7.13% (inactive)
CCc1nccnc1C,,21.7% (inactive)
CC1(N)CCC(C(C)(C)N)CC1 (stereo not given),,18.9% (inactive)
CC(=O)OC(C)c1ccccc1 (stereo not given),,6.11% (inactive)
C[C@H](CCC(=O)NCC(=O)O)[C@H]1CC[C@H]2[C@@H]3[C@H](O)C[C@@H]4C[C@H](O)CC[C@]4(C)[C@H]3C[C@H](O)[C@]12C,,5.71% (inactive)
c1ccccc1,,9.19% (inactive)
CC1=CC[C@H](CC=O)C1(C)C,,-21% (inactive)
CCCCCC1CCCC(=O)O1 (stereo not given),79.6 µM (active),
CC(Cl)COP(=O)(OCC(C)Cl)OCC(C)Cl (stereo not given),19.9 µM (active),
O=c1cc(O)c(Cl)c[nH]1,,-5.15% [at 52.9 µM] (inactive)
CCOC(=O)OCC/C(SC(=O)OCC)=C(\C)N(C=O)Cc1cnc(C)nc1N,,7.72% [at 52.9 µM] (inactive)
Nc1ccc(S(=O)(=O)Nc2ccccn2)cc1,,13.8% [at 52.9 µM] (inactive)
Cc1cccc(Nc2ccncc2S(=O)(=O)NC(=O)NC(C)C)c1,,-13.4% [at 52.9 µM] (inactive)
Nc1ccnc(=O)[nH]1,,-12.3% (inactive)
CCNC(=O)NCCCOc1cccc(CN2CCCCC2)c1,,19.6% [at 52.9 µM] (inactive)
